{
  "source": "PubChem BioAssay (NCI)",
  "note": "This is part of a sample that, as a whole, favours compounds with a hit. Of some 79,000 tested, about 15% had one in any assay. Unmarked numbers belong to inactive results. Calls of active or inactive are those of the source. Cut-off read from the data, not from the text of the source: active = growth inhibition above about 70%; inactive = the rest.",
  "data": [
    {"experiment": "NCI Yeast Anticancer Drug Screen. Data for the rad50 strain (AID 155);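 note: 0% = growth of vehicle-only cultures of the same strain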", "settings": "S. cerevisiae rad50 strain growth inhibition; at 100.0 µM; hits give high values", "summary_of_the_method": "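Growth of the mutant yeast was measured after compound exposure and referenced to vehicle-treated cultures.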", "values": [
      {"compound": "CCC/C(Cl)=N\\OC(=O)Nc1cccc(C(F)(F)F)c1", "growth inhibition": "26%"},
      {"compound": "[O-][n+]1c2ccc(O)cc2nc2ccc(Cl)cc21", "growth inhibition": "84% (active)"},
      {"compound": "Clc1ccccc1C1OC1c1ccccc1Cl", "note": "(stereo not drawn)", "growth inhibition": "14%"},
      {"compound": "c1ccc2c(c1)c1ncccc1c1nccnc21", "growth inhibition": "71% (active)"},
      {"compound": "CC(=O)Nc1ccc2c(c1)C(=Nc1ccc(C(=O)O)cc1)c1ccccc1-2", "growth inhibition": "95% (active)"},
      {"compound": "COc1ccc(OC)c2cc3ccccc3cc12", "growth inhibition": "4%"},
      {"compound": "COc1cc(C2c3cc4c(cc3OC(NNc3ccccc3)C2C)OCO4)cc(OC)c1OC", "note": "(stereo not drawn)", "growth inhibition": "73% (active)"},
      {"compound": "O=C1c2cc([N+](=O)[O-])ccc2-c2cccc(F)c21", "growth inhibition": "83% (active)"},
      {"compound": "CCCCCCCCCCCC(=O)N(C)C", "growth inhibition": "98% (active)"},
      {"compound": "CCCCCCCCCCCC1=C(O)C(=O)C=C(O)C1=O", "growth inhibition": "93% (active)"},
      {"compound": "Cc1ccc(CSC(N)=Nc2ccccc2)cc1C", "growth inhibition": "30%"},
      {"compound": "CCCCCCCCCCC1CCC(=O)O1", "note": "(stereo not drawn)", "growth inhibition": "99% (active)"},
      {"compound": "O=[N+]([O-])c1cc(CCl)ccc1CCl", "growth inhibition": "97% (active)"},
      {"compound": "Nc1ccc2c(c1)C(=O)c1cccc(N)c1C2=O", "growth inhibition": "93% (active)"},
      {"compound": "CCCCCCCCCCNC(=O)OCC", "growth inhibition": "99% (active)"},
      {"compound": "CC1=C(C)Cc2c(O)ccc(O)c2C1", "growth inhibition": "93% (active)"},
      {"compound": "COc1ccc2c(c1)C(=O)c1ccccc1C2", "growth inhibition": "35%"},
      {"compound": "CCC(=O)OCCn1c2nc(=O)[nH]c(=O)c-2nc2cc(C)c(C)cc21", "growth inhibition": "44%"},
      {"compound": "O=C(OCCN1CCCCCC1)C(c1ccsc1)C1CCCCC1", "note": "(stereo not drawn)", "growth inhibition": "46%"},
      {"compound": "Oc1c(Br)cc(Br)cc1C1CCCCC1", "growth inhibition": "96% (active)"},
      {"compound": "CC1(C)[C@@H]2CC[C@]1(C)[C@H](OC(=O)CSC#N)C2", "growth inhibition": "96% (active)"},
      {"compound": "S=C(N/N=C(/c1ccccc1)c1ccccn1)N1CCCCCC1", "growth inhibition": "8%"},
      {"compound": "Cc1ccc2[nH]c3c(C)c4cc[n+](C)cc4c(C)c3c2c1", "growth inhibition": "95% (active)"},
      {"compound": "CNC(=O)OCc1c(COC(=O)NC)c(-c2ccc(-c3ccccc3)cc2)n(C)c1C", "growth inhibition": "70% (active)"},
      {"compound": "COc1ccccc1/C=C1\\Sc2scc(-c3cccc([N+](=O)[O-])c3)[n+]2C1=O", "growth inhibition": "91% (active)"},
      {"compound": "O=[N+]([O-])c1ccc2c(c1)C(N1CCN(CCO)CC1)Cc1ccc(F)cc1S2", "note": "(stereo not drawn)", "growth inhibition": "62%"},
      {"compound": "Cc1ccc(CCC2=CCCc3c2ccc2ccccc32)cc1", "growth inhibition": "2%"},
      {"compound": "O=[N+]([O-])c1cccc2nccc(NCCCO)c12", "growth inhibition": "70% (active)"},
      {"compound": "Cc1ccc(-n2cc(-c3ccc(Cl)cc3)c(C#N)c2N)cc1", "growth inhibition": "13%"},
      {"compound": "Cc1ccc(S/N=C\\c2ccccc2O)cc1", "growth inhibition": "6%"},
      {"compound": "O=C(O)C1OC1(c1cccc(Cl)c1)c1ccccc1Cl", "note": "(stereo not drawn)", "growth inhibition": "88% (active)"},
      {"compound": "NC(=S)N/N=C\\c1nccc2ccccc12", "growth inhibition": "97% (active)"},
      {"compound": "Clc1cccc(C(Nc2nncs2)Nc2nncs2)c1Cl", "growth inhibition": "83% (active)"},
      {"compound": "O=C(OCC=C1CCCC1)c1cc([N+](=O)[O-])cc([N+](=O)[O-])c1", "growth inhibition": "96% (active)"},
      {"compound": "O=C(Nc1ccccc1)C(=O)C(C(=O)c1ccccc1)C(c1ccccc1)c1ccccc1", "note": "(stereo not drawn)", "growth inhibition": "37%"},
      {"compound": "N#CN1C2CCC1CC(=O)C2", "growth inhibition": "-24%"},
      {"compound": "COc1ccccc1C(=O)OCC1CCCN2CCCCC12", "note": "(stereo not drawn)", "growth inhibition": "97% (active)"},
      {"compound": "CCNc1nnc(CSc2nc(-c3ccccc3)c(-c3ccccc3)[nH]2)s1", "growth inhibition": "76% (active)"},
      {"compound": "O=C1c2ccccc2-c2n[nH]c3cccc1c23", "growth inhibition": "74% (active)"}
    ]},
    {"experiment": "NCI Yeast Anticancer Drug Screen. Data for the mec2-1 strain (AID 157)", "settings": "S. cerevisiae mec2-1 strain, at 1.2 µM, hits give high values", "summary_of_the_method": "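mec2-1 yeast strain, carrying an alteration in DNA damage repair or cell cycle control, was exposed to compounds; growth inhibition was measured relative to vehicle-treated controls.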", "units": {"growth inhibition": "%"}, "values": [
      {"compound": "CCC/C(Cl)=N\\OC(=O)Nc1cccc(C(F)(F)F)c1", "growth inhibition": 15},
      {"compound": "[O-][n+]1c2ccc(O)cc2nc2ccc(Cl)cc21", "growth inhibition": 0},
      {"compound": "Clc1ccccc1C1OC1c1ccccc1Cl", "note": "(stereo not drawn)", "growth inhibition": -92},
      {"compound": "c1ccc2c(c1)c1ncccc1c1nccnc21", "growth inhibition": 1},
      {"compound": "CC(=O)Nc1ccc2c(c1)C(=Nc1ccc(C(=O)O)cc1)c1ccccc1-2", "growth inhibition": 1},
      {"compound": "COc1ccc(OC)c2cc3ccccc3cc12", "growth inhibition": -5},
      {"compound": "COc1cc(C2c3cc4c(cc3OC(NNc3ccccc3)C2C)OCO4)cc(OC)c1OC", "note": "(stereo not drawn)", "growth inhibition": 2},
      {"compound": "O=C1c2cc([N+](=O)[O-])ccc2-c2cccc(F)c21", "growth inhibition": 0},
      {"compound": "CCCCCCCCCCCC(=O)N(C)C", "growth inhibition": -34},
      {"compound": "CCCCCCCCCCCC1=C(O)C(=O)C=C(O)C1=O", "growth inhibition": -7},
      {"compound": "Cc1ccc(CSC(N)=Nc2ccccc2)cc1C", "growth inhibition": -3},
      {"compound": "CCCCCCCCCCC1CCC(=O)O1", "note": "(stereo not drawn)", "growth inhibition": -1},
      {"compound": "O=[N+]([O-])c1cc(CCl)ccc1CCl", "growth inhibition": 3},
      {"compound": "Nc1ccc2c(c1)C(=O)c1cccc(N)c1C2=O", "growth inhibition": 4},
      {"compound": "CCCCCCCCCCNC(=O)OCC", "growth inhibition": -7},
      {"compound": "CC1=C(C)Cc2c(O)ccc(O)c2C1", "growth inhibition": -3},
      {"compound": "COc1ccc2c(c1)C(=O)c1ccccc1C2", "growth inhibition": -1},
      {"compound": "CCC(=O)OCCn1c2nc(=O)[nH]c(=O)c-2nc2cc(C)c(C)cc21", "growth inhibition": -2},
      {"compound": "O=C(OCCN1CCCCCC1)C(c1ccsc1)C1CCCCC1", "note": "(stereo not drawn)", "growth inhibition": 3},
      {"compound": "Oc1c(Br)cc(Br)cc1C1CCCCC1", "growth inhibition": -9},
      {"compound": "CC1(C)[C@@H]2CC[C@]1(C)[C@H](OC(=O)CSC#N)C2", "growth inhibition": 4},
      {"compound": "S=C(N/N=C(/c1ccccc1)c1ccccn1)N1CCCCCC1", "growth inhibition": 1},
      {"compound": "Cc1ccc2[nH]c3c(C)c4cc[n+](C)cc4c(C)c3c2c1", "growth inhibition": -2},
      {"compound": "CNC(=O)OCc1c(COC(=O)NC)c(-c2ccc(-c3ccccc3)cc2)n(C)c1C", "growth inhibition": -17},
      {"compound": "COc1ccccc1/C=C1\\Sc2scc(-c3cccc([N+](=O)[O-])c3)[n+]2C1=O", "growth inhibition": 67},
      {"compound": "O=[N+]([O-])c1ccc2c(c1)C(N1CCN(CCO)CC1)Cc1ccc(F)cc1S2", "note": "(stereo not drawn)", "growth inhibition": -8},
      {"compound": "Cc1ccc(CCC2=CCCc3c2ccc2ccccc32)cc1", "growth inhibition": -4},
      {"compound": "O=[N+]([O-])c1cccc2nccc(NCCCO)c12", "growth inhibition": -20},
      {"compound": "Cc1ccc(-n2cc(-c3ccc(Cl)cc3)c(C#N)c2N)cc1", "growth inhibition": 0},
      {"compound": "Cc1ccc(S/N=C\\c2ccccc2O)cc1", "growth inhibition": 0},
      {"compound": "O=C(O)C1OC1(c1cccc(Cl)c1)c1ccccc1Cl", "note": "(stereo not drawn)", "growth inhibition": -6},
      {"compound": "NC(=S)N/N=C\\c1nccc2ccccc12", "growth inhibition": 4},
      {"compound": "Clc1cccc(C(Nc2nncs2)Nc2nncs2)c1Cl", "growth inhibition": -1},
      {"compound": "O=C(OCC=C1CCCC1)c1cc([N+](=O)[O-])cc([N+](=O)[O-])c1", "growth inhibition": -3},
      {"compound": "O=C(Nc1ccccc1)C(=O)C(C(=O)c1ccccc1)C(c1ccccc1)c1ccccc1", "note": "(stereo not drawn)", "growth inhibition": 8},
      {"compound": "N#CN1C2CCC1CC(=O)C2", "growth inhibition": -27},
      {"compound": "COc1ccccc1C(=O)OCC1CCCN2CCCCC12", "note": "(stereo not drawn)", "growth inhibition": 0},
      {"compound": "CCNc1nnc(CSc2nc(-c3ccccc3)c(-c3ccccc3)[nH]2)s1", "growth inhibition": 8},
      {"compound": "O=C1c2ccccc2-c2n[nH]c3cccc1c23", "growth inhibition": -67}
    ]}
  ]
}
